# Measurements reported in PMC7862700, “An all-to-all approach to the identification of sequence-specific readers for epigenetic DNA modifications on cytosine”.
# Legend:
# Experiment in all cases: DAPPL (digital affinity profiling via proximity ligation, sequencing); 10 mM Tris-HCl pH 7.5, 50 mM NaCl, 1 mM DTT, 4% glycerol, room temperature, 30 min; GST-TFs on glutathione beads, 16-mer random dsDNA library, 0.1% formaldehyde crosslink after washing; high values mean tight binding
# Conditions in all cases: protein: recombinant; tags: N-terminal GST; dsDNA, one strand shown
# ELK1 = target: T1, ELK1 (Homo sapiens, UniProt P19419 1-428)
# T1 sequence: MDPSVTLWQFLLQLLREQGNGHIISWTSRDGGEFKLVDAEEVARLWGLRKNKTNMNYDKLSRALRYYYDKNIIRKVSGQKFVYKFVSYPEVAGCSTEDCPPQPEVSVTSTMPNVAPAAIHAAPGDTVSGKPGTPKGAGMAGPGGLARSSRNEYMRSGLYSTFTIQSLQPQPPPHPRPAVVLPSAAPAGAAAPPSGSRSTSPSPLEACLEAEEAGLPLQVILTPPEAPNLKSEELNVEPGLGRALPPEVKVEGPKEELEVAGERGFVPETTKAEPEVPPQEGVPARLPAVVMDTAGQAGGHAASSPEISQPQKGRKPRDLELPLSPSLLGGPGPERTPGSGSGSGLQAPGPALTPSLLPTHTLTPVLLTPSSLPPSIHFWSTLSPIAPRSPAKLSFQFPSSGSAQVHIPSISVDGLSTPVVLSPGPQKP
# Method in brief: (§1)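 A tag-only sample was pooled with DNA-barcoded human transcription factors that had been expressed in yeast as GST fusions and captured on glutathione beads. The pools were incubated for 30 min at room temperature with 200 nmole of a random double-stranded 16-mer DNA library in Tris/NaCl/DTT/glycerol buffer, then washed, crosslinked with 0.1% formaldehyde, proximity-ligated (BsaI/T4 ligase, 1 h, 37 °C), PCR-amplified and sequenced on an Illumina NextSeq500. Binding signal is each hexamer's read frequency for a factor divided by its frequency for the tag-only sample.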
# GABPA = target: T2, GABPA (Homo sapiens, UniProt Q06546 1-454)
# T2 sequence: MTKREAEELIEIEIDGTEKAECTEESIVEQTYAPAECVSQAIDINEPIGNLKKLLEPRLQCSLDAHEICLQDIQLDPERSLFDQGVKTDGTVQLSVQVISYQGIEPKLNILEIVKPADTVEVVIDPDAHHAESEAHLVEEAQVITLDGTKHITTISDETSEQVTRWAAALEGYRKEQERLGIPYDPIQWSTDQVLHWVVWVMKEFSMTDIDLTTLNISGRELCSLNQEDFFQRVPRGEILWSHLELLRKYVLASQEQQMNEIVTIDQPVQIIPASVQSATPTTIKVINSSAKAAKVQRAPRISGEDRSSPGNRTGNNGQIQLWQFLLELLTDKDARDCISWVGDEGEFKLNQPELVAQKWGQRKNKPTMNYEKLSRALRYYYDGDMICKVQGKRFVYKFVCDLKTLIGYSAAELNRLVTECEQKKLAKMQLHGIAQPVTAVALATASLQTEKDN
# Method in brief: as §1
# ERG = target: T3, ERG (Homo sapiens, UniProt P11308 1-479)
# T3 sequence: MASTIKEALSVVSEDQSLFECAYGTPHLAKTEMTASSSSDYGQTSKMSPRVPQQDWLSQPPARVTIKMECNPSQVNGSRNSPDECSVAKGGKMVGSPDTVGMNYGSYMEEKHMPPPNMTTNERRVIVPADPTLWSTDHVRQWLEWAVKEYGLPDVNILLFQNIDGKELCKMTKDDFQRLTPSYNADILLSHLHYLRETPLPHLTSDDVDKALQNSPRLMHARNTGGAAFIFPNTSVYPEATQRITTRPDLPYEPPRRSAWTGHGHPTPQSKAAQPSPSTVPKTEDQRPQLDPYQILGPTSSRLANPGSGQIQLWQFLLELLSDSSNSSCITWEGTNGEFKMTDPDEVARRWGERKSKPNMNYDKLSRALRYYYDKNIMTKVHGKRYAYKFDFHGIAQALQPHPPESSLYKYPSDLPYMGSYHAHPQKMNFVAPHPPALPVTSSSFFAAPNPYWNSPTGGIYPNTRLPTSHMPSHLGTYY
# Method in brief: as §1
# EHF = target: T4, EHF (Homo sapiens, UniProt Q9NZC4 1-300)
# T4 sequence: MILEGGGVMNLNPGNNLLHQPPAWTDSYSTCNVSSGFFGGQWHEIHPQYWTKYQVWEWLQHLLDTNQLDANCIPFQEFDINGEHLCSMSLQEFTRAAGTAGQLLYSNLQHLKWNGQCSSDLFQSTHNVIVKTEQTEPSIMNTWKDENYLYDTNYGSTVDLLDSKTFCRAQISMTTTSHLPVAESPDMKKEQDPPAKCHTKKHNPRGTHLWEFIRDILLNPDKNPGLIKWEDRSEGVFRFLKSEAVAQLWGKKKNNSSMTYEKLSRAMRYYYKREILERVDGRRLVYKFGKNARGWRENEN
# Method in brief: as §1
# SPIB = SPIB (Homo sapiens, UniProt Q01892 1-262)
# Method in brief: as §1
# ETV5 = ETV5 (Homo sapiens, UniProt P41161 1-510)
# Method in brief: as §1
# ETV2 = target: T5, ETV2 (Homo sapiens, UniProt O00321 1-342)
# T5 sequence: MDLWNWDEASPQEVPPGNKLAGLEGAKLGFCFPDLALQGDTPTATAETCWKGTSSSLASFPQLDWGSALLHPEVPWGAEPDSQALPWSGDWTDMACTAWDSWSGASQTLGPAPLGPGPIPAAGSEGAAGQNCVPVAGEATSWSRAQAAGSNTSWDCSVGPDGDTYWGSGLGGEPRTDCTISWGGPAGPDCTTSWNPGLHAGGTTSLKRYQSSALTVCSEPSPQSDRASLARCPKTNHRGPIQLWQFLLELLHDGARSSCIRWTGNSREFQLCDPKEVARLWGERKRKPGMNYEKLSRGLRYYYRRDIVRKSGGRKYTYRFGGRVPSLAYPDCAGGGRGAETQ
# Method in brief: as §1
# ELF3 = target: T6, ELF3 (Homo sapiens, UniProt P78545 1-371)
# T6 sequence: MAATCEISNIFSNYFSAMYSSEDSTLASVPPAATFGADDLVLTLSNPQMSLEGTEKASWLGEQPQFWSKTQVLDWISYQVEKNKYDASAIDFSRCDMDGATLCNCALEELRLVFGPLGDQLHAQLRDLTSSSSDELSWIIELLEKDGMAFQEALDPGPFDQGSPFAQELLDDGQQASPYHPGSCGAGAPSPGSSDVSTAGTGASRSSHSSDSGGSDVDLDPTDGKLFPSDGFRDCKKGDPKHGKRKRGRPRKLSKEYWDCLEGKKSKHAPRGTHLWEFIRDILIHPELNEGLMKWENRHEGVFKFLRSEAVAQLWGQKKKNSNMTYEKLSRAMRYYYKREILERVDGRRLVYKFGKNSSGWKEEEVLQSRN
# Method in brief: as §1
# ERF = target: T7, ERF (Homo sapiens, UniProt P50548 1-548)
# T7 sequence: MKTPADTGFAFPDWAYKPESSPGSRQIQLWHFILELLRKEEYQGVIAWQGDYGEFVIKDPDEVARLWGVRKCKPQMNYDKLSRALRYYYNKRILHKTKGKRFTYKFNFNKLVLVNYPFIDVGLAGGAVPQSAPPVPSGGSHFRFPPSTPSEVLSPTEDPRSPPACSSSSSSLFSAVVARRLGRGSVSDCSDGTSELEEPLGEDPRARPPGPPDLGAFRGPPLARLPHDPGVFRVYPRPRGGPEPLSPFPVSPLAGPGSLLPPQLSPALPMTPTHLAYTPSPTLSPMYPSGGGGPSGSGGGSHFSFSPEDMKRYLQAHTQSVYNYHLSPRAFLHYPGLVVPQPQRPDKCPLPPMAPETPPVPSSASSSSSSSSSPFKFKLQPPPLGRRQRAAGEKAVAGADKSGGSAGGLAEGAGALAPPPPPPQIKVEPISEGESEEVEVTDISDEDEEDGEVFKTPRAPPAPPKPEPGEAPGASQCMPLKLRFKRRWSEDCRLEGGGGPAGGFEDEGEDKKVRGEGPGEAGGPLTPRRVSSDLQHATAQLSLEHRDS
# Method in brief: as §1
# ETS2 = target: T8, ETS2 (Homo sapiens, UniProt P15036 1-469)
# T8 sequence: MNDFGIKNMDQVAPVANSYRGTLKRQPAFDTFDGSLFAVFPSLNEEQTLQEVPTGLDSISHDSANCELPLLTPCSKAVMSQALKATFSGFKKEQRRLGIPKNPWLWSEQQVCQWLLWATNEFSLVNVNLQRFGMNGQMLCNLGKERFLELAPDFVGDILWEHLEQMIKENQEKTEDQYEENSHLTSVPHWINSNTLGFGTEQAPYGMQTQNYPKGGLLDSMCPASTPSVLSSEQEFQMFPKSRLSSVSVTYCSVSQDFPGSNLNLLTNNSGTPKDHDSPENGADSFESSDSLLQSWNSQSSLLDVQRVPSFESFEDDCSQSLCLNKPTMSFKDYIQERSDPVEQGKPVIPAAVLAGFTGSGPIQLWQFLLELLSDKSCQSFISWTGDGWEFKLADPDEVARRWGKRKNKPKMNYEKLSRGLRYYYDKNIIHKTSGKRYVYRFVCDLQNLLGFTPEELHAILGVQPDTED
# Method in brief: as §1
# SPDEF = target: T9, SPDEF (Homo sapiens, UniProt O95238 1-335)
# T9 sequence: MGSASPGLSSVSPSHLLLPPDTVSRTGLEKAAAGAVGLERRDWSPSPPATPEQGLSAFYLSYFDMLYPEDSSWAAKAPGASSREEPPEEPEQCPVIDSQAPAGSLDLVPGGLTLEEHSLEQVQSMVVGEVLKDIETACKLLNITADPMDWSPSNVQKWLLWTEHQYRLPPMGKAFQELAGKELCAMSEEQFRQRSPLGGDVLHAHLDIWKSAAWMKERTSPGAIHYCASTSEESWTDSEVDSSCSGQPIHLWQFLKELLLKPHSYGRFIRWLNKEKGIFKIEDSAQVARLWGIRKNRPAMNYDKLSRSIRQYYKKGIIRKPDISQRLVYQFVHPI
# Method in brief: as §1
# ETV7 = target: T10, ETV7 (Homo sapiens, UniProt Q9Y603 1-341)
# T10 sequence: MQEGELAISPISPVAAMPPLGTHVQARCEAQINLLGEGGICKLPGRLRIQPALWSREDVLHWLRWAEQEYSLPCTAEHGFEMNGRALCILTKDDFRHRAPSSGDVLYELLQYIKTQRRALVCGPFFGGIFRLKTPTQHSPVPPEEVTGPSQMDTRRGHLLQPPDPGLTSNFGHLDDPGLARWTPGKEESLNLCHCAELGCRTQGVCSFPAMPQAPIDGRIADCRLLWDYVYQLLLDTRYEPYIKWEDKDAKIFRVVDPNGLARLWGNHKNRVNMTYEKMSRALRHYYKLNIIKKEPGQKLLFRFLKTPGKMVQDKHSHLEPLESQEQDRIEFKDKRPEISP
# Method in brief: as §1
# ETV6 = ETV6 (Homo sapiens, UniProt P41212 1-452)
# Method in brief: as §1
# Sequence of ETV6 (P41212 whole entry): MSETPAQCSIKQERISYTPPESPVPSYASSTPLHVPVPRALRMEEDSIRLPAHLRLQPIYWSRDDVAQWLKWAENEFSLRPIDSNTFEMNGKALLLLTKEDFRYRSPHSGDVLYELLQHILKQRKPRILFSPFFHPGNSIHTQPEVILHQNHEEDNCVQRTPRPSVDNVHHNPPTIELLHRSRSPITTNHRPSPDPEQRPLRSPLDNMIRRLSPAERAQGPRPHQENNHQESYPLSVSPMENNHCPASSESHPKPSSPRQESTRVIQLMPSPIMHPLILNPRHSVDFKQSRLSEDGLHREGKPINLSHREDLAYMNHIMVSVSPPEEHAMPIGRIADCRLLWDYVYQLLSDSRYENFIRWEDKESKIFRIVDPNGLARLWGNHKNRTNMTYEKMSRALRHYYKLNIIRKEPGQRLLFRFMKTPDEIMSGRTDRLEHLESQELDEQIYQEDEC
# Sequence of ETV5 (P41161 whole entry): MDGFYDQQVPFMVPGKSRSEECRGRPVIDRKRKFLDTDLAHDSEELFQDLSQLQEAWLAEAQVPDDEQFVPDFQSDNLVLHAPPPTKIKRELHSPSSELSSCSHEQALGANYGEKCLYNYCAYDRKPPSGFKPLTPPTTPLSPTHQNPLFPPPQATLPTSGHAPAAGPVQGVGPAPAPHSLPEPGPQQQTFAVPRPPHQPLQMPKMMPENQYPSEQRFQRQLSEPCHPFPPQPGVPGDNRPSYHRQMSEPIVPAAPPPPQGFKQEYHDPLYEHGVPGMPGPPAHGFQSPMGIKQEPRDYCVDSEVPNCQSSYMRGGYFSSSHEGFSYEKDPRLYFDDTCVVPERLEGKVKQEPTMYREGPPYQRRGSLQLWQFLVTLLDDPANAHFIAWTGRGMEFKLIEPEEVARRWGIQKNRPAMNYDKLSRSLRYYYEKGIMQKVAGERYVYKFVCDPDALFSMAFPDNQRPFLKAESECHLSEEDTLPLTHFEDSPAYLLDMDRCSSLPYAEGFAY
# Sequence of SPIB (Q01892 whole entry): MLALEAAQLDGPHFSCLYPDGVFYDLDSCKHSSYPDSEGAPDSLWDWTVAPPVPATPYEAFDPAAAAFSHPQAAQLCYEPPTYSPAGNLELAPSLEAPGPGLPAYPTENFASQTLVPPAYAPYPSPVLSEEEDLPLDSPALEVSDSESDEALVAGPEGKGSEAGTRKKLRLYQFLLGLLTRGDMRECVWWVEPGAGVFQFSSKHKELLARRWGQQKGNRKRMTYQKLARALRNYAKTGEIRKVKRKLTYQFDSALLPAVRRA
sequence,measurement,setting,value
TGGGAA,binding signal,ELK1,"1.08 fold enrichment (6-mer frequency, TF over GST control)"
same,binding signal,GABPA,"1.05 fold enrichment (6-mer frequency, TF over GST control)"
same,binding signal,ERG,"1.02 fold enrichment (6-mer frequency, TF over GST control)"
same,binding signal,EHF,"1.04 fold enrichment (6-mer frequency, TF over GST control)"
same,binding signal,SPIB,"1.05 fold enrichment (6-mer frequency, TF over GST control)"
same,binding signal,ETV5,"1.04 fold enrichment (6-mer frequency, TF over GST control)"
same,binding signal,ETV2,"1.02 fold enrichment (6-mer frequency, TF over GST control)"
same,binding signal,ELF3,"1.13 fold enrichment (6-mer frequency, TF over GST control)"
same,binding signal,ERF,"1.04 fold enrichment (6-mer frequency, TF over GST control)"
same,binding signal,ETS2,"1.02 fold enrichment (6-mer frequency, TF over GST control)"
same,binding signal,SPDEF,"1.01 fold enrichment (6-mer frequency, TF over GST control)"
same,binding signal,ETV7,"1.09 fold enrichment (6-mer frequency, TF over GST control)"
same,binding signal,ETV6,"1.17 fold enrichment (6-mer frequency, TF over GST control)"
